# Activity calls are given as the source filed them. The rule behind the calls is not given here.
# Target: Histone deacetylase 4 (Homo sapiens) (UniProt P56524)
# Test: HDAC4 enzyme inhibition, profiling panel, selectivity assay for E-cadherin restoration project, biochemical, HDAC isoform panel (AID 651928)
# Histone deacetylase 4 (Homo sapiens), sequence (P56524 whole entry, looked up, canonical isoform): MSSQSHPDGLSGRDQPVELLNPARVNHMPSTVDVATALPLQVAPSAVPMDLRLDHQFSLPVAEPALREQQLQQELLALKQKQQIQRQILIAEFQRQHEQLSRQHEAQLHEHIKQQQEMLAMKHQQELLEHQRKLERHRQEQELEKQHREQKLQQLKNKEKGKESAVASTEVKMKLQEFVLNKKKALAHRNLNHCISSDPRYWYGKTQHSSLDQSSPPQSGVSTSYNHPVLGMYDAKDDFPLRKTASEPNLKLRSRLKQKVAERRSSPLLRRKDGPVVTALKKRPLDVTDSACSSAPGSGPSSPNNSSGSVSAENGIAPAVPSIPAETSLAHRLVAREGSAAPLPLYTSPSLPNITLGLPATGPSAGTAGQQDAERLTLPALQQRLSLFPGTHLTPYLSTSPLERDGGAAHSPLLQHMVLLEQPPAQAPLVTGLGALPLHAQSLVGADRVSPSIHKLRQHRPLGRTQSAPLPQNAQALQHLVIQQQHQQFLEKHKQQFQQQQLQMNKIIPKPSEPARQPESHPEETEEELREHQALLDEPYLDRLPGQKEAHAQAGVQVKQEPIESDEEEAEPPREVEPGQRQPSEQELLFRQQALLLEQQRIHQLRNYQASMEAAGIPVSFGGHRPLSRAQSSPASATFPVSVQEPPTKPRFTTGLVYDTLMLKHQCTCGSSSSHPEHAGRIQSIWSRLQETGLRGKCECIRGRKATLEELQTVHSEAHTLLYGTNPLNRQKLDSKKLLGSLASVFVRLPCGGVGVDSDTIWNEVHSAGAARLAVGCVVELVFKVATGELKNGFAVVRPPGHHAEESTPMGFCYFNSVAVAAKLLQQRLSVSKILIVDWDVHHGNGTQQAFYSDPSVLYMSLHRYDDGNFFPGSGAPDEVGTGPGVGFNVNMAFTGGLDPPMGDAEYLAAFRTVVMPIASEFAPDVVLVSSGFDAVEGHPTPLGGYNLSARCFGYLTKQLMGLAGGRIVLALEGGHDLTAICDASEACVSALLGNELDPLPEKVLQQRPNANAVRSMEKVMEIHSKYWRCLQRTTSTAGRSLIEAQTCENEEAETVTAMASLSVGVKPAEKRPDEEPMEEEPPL
compound,measurement,value
O=C(NCCCNC(=O)c1ccc[nH]c1=O)c1cc(-c2ccccc2)on1,outcome,inactive
